“And” between values parts separate entries of the source, which are not always exact repeats. Equal entries are not always repeated. Among all 5,500 compounds or so, about 2,000 (36%) were called active. About 18% were inconclusive and are not listed. Cut-off read from the data, not from the text of the source: active = normalized growth mostly below about 0.91 (no sharp cut-off); inconclusive = no clear call, values can overlap the other calls; inactive = mostly above about 0.92. Some of the results follow. More than one record can exist for a structure, and the calls need not agree.
Test: chemical genetic growth profiling, strain panel (AID 1159580);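 note: tested at 20 µM; growth read once vehicle control cultures reached saturation at 30 °C; 1 = growth at the plate median or of vehicle wells; lower values mean less growth of the strain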
Conditions: growth OD

In the case of `CCN(CC)CCCC(C)Nc1c2ccc(Cl)cc2nc2ccc(OC)cc12` (stereo unspecified), the normalized growth (S. cerevisiae deletion strains, locus YJR075W, strain HOC1, stronger effect = lower value) is reported as 0.813 (active), the normalized growth (S. cerevisiae deletion strains, locus YKL009W, strain mrt4, stronger effect = lower value) is reported as 0.863 (active) and the normalized growth (S. cerevisiae deletion strains, locus YKL068W, stronger effect = lower value) is reported as 1 (inactive). For the same compound, the normalized growth (S. cerevisiae deletion strains, locus YKL085W, strain MDH1 (second series), stronger effect = lower value) was 0.93 (active), the normalized growth (S. cerevisiae deletion strains, locus YKL085W, strain MDH1, stronger effect = lower value) was 0.93 (active) and the normalized growth (S. cerevisiae deletion strains, locus YKL160W, strain elf1, stronger effect = lower value) was 0.931 (inactive). The normalized growth (S. cerevisiae deletion strains, locus YKL190W, strain CNB1, stronger effect = lower value) was 0.79 (active), the normalized growth (S. cerevisiae deletion strains, locus YKR001C, strain vps1, stronger effect = lower value) was 0.616 (active) and the normalized growth (S. cerevisiae deletion strains, locus YKR026C, strain gcn3, stronger effect = lower value) was 1.04 (inactive). For the same compound, the normalized growth (S. cerevisiae deletion strains, locus YKR091W, strain srl3, stronger effect = lower value) was 1.02 (inactive), the normalized growth (S. cerevisiae deletion strains, locus YLL001W, strain dnm1, stronger effect = lower value) was 0.902 (active) and the normalized growth (S. cerevisiae deletion strains, locus YLL026W, stronger effect = lower value) was 1.02 (inactive). The normalized growth (S. cerevisiae deletion strains, locus YLL041C, strain sdh2, stronger effect = lower value) was 1.03 (inactive), the normalized growth (S. cerevisiae deletion strains, locus YLR027C, strain aat2, stronger effect = lower value) was 0.964 (inactive) and the normalized growth (S. cerevisiae deletion strains, locus YLR039C, strain RIC1, stronger effect = lower value) was 0.949 (inactive). For the same compound, the normalized growth (S. cerevisiae deletion strains, locus YLR058C, strain SHM2, stronger effect = lower value) was 0.524 (active), the normalized growth (S. cerevisiae deletion strains, locus YLR102C, strain apc9, stronger effect = lower value) was 0.855 (active) and the normalized growth (S. cerevisiae deletion strains, locus YLR113W, strain HOG1, stronger effect = lower value) was 0.741 (active). For the same compound, the normalized growth (S. cerevisiae deletion strains, locus YLR221C, strain rsa3, stronger effect = lower value) was 0.993 (inactive), the normalized growth (S. cerevisiae deletion strains, locus YLR258W, strain gsy2, stronger effect = lower value) was 0.954 (inactive) and the normalized growth (S. cerevisiae deletion strains, locus YLR262C, strain YPT6 (second series), stronger effect = lower value) was 0.992 (inactive). The normalized growth (S. cerevisiae deletion strains, locus YLR262C, strain YPT6, stronger effect = lower value) was 0.945 (inactive), the normalized growth (S. cerevisiae deletion strains, locus YLR268W, strain sec22, stronger effect = lower value) was 0.717 (active) and the normalized growth (S. cerevisiae deletion strains, locus YLR320W, strain mms22, stronger effect = lower value) was 0.973 (inactive). The normalized growth (S. cerevisiae deletion strains, locus YLR330W, strain CHS5, stronger effect = lower value) was 0.883 (active), the normalized growth (S. cerevisiae deletion strains, locus YLR342W, strain FKS1 (second series), stronger effect = lower value) was 0.632 (active) and the normalized growth (S. cerevisiae deletion strains, locus YLR342W, strain FKS1, stronger effect = lower value) was 1.01 (inactive). For the same compound, the normalized growth (S. cerevisiae deletion strains, locus YLR357W, strain rsc2, stronger effect = lower value) was 1.07 (inactive), the normalized growth (S. cerevisiae deletion strains, locus YLR370C, strain arc18, stronger effect = lower value) was 0.955 (inactive) and the normalized growth (S. cerevisiae deletion strains, locus YLR371W, strain rom2, stronger effect = lower value) was 0.93 (inactive). The normalized growth (S. cerevisiae deletion strains, locus YLR384C, strain iki3, stronger effect = lower value) was 1.04 (inactive), the normalized growth (S. cerevisiae deletion strains, locus YLR418C, strain cdc73, stronger effect = lower value) was 0.959 (inactive) and the normalized growth (S. cerevisiae deletion strains, locus YML016C, strain PPZ1, stronger effect = lower value) was 1.01 (inactive). The normalized growth (S. cerevisiae deletion strains, locus YML032C, strain rad52, stronger effect = lower value) was 0.544 (active), the normalized growth (S. cerevisiae deletion strains, locus YML120C, strain ndi1, stronger effect = lower value) was 0.995 (inactive) and the normalized growth (S. cerevisiae deletion strains, locus YML124C, strain tub3, stronger effect = lower value) was 0.858 (active). For the same compound, the normalized growth (S. cerevisiae deletion strains, locus YMR058W, strain fet3, stronger effect = lower value) was 0.961 (inactive), the normalized growth (S. cerevisiae deletion strains, locus YMR078C, strain ctf18, stronger effect = lower value) was 0.954 (inactive) and the normalized growth (S. cerevisiae deletion strains, locus YMR125W, strain sto1, stronger effect = lower value) was 0.989 (inactive). The normalized growth (S. cerevisiae deletion strains, locus YMR129W, stronger effect = lower value) was 1.04 (inactive), the normalized growth (S. cerevisiae deletion strains, locus YMR205C, strain PFK2, stronger effect = lower value) was 0.973 (inactive) and the normalized growth (S. cerevisiae deletion strains, locus YMR223W, strain ubp8, stronger effect = lower value) was 0.508 (active). The normalized growth (S. cerevisiae deletion strains, locus YMR231W, strain pep5, stronger effect = lower value) was 1.02 (inactive), the normalized growth (S. cerevisiae deletion strains, locus YMR263W, strain SAP30, stronger effect = lower value) was 0.948 (inactive) and 0.979 (inactive) and the normalized growth (S. cerevisiae deletion strains, locus YMR307W, strain GAS1, stronger effect = lower value) was 1.15 (inactive) and 0.985 (inactive). For the same compound, the normalized growth (S. cerevisiae deletion strains, locus YNL067W, strain RPL9B, stronger effect = lower value) was 0.703 (active), the normalized growth (S. cerevisiae deletion strains, locus YNL071W, strain lat1, stronger effect = lower value) was 1.02 (inactive) and the normalized growth (S. cerevisiae deletion strains, locus YNL128W, strain TEP1, stronger effect = lower value) was 0.743 (active) and 0.988 (inactive). For the same compound, the normalized growth (S. cerevisiae deletion strains, locus YNL153C, strain GIM3, stronger effect = lower value) was 0.819 (active), the normalized growth (S. cerevisiae deletion strains, locus YNL175C, strain NOP13, stronger effect = lower value) was 0.992 (inactive) and the normalized growth (S. cerevisiae deletion strains, locus YNL183C, strain NPR1, stronger effect = lower value) was 0.644 (active). For the same compound, the normalized growth (S. cerevisiae deletion strains, locus YNL197C, strain WHI3, stronger effect = lower value) was 1 (inactive), the normalized growth (S. cerevisiae deletion strains, locus YNL209W, strain ssb2, stronger effect = lower value) was 0.985 (inactive) and the normalized growth (S. cerevisiae deletion strains, locus YNL224C, strain SQS1, stronger effect = lower value) was 0.959 (inactive). For the same compound, the normalized growth (S. cerevisiae deletion strains, locus YNL233W, strain BNI4, stronger effect = lower value) was 0.756 (active), the normalized growth (S. cerevisiae deletion strains, locus YNL248C, strain rpa49, stronger effect = lower value) was 1.01 (inactive) and the normalized growth (S. cerevisiae deletion strains, locus YNL250W, strain rad50, stronger effect = lower value) was 0.952 (inactive). For the same compound, the normalized growth (S. cerevisiae deletion strains, locus YNL271C, strain bni1, stronger effect = lower value) was 1.02 (inactive), the normalized growth (S. cerevisiae deletion strains, locus YNL298W, strain CLA4, stronger effect = lower value) was 1 (inactive) and the normalized growth (S. cerevisiae deletion strains, locus YNL307C, strain MCK1, stronger effect = lower value) was 0.622 (active). For the same compound, the normalized growth (S. cerevisiae deletion strains, locus YNL322C, strain KRE1 (second series), stronger effect = lower value) was 1.01 (inactive), the normalized growth (S. cerevisiae deletion strains, locus YNL322C, strain KRE1, stronger effect = lower value) was 0.794 (active) and the normalized growth (S. cerevisiae deletion strains, locus YNR049C, strain mso1, stronger effect = lower value) was 1.04 (inactive). The normalized growth (S. cerevisiae deletion strains, locus YNR052C, strain pop2, stronger effect = lower value) was 0.821 (active), the normalized growth (S. cerevisiae deletion strains, locus YOL006C, strain TOP1, stronger effect = lower value) was 0.847 (inactive) and the normalized growth (S. cerevisiae deletion strains, locus YOL012C, strain htz1) was 2.88 [resistant] (active). For the same compound, the normalized growth (S. cerevisiae deletion strains, locus YOL147C, strain pex11, stronger effect = lower value) was 0.6 (active), the normalized growth (S. cerevisiae deletion strains, locus YOR001W, strain rrp6, stronger effect = lower value) was 0.966 (inactive) and the normalized growth (S. cerevisiae deletion strains, locus YOR061W, strain CKA2, stronger effect = lower value) was 0.71 (active). For the same compound, the normalized growth (S. cerevisiae deletion strains, locus YOR069W, strain VPS5, stronger effect = lower value) was 0.848 (active), the normalized growth (S. cerevisiae deletion strains, locus YOR070C, strain gyp1, stronger effect = lower value) was 0.985 (inactive) and the normalized growth (S. cerevisiae deletion strains, locus YOR080W, strain dia2, stronger effect = lower value) was 1.03 (inactive). For the same compound, the normalized growth (S. cerevisiae deletion strains, locus YOR083W, strain WHI5 (second series), stronger effect = lower value) was 0.955 (inactive), the normalized growth (S. cerevisiae deletion strains, locus YOR083W, strain WHI5, stronger effect = lower value) was 0.97 (inactive) and the normalized growth (S. cerevisiae deletion strains, locus YOR106W, strain vam3, stronger effect = lower value) was 0.916 (inactive). For the same compound, the normalized growth (S. cerevisiae deletion strains, locus YOR136W, strain idh2, stronger effect = lower value) was 0.928 (inactive), the normalized growth (S. cerevisiae deletion strains, locus YOR144C, strain elg1, stronger effect = lower value) was 0.776 (active) and the normalized growth (S. cerevisiae deletion strains, locus YOR184W, strain ser1, stronger effect = lower value) was 0.59 (active). For the same compound, the normalized growth (S. cerevisiae deletion strains, locus YOR231W, strain MKK1, stronger effect = lower value) was 0.686 (active), the normalized growth (S. cerevisiae deletion strains, locus YOR265W, strain rbl2, stronger effect = lower value) was 1.02 (inactive) and the normalized growth (S. cerevisiae deletion strains, locus YOR270C, strain vph1, stronger effect = lower value) was 0.996 (inactive). For the same compound, the normalized growth (S. cerevisiae deletion strains, locus YOR290C, strain snf2, stronger effect = lower value) was 0.8 (active), the normalized growth (S. cerevisiae deletion strains, locus YOR316C, strain cot1, stronger effect = lower value) was 0.751 (active) and the normalized growth (S. cerevisiae deletion strains, locus YPL051W, strain arl3, stronger effect = lower value) was 0.961 (inactive). The normalized growth (S. cerevisiae deletion strains, locus YPL055C, strain LGE1, stronger effect = lower value) was 0.746 (active), the normalized growth (S. cerevisiae deletion strains, locus YPL078C, strain atp4, stronger effect = lower value) was 0.936 (inactive) and the normalized growth (S. cerevisiae deletion strains, locus YPL106C, strain sse1, stronger effect = lower value) was 0.984 (inactive). The normalized growth (S. cerevisiae deletion strains, locus YPL240C, strain hsp82, stronger effect = lower value) was 0.998 (inactive), the normalized growth (S. cerevisiae deletion strains, locus YPL241C, strain CIN2, stronger effect = lower value) was 0.914 (active) and the normalized growth (S. cerevisiae deletion strains, locus YPL256C, strain CLN2, stronger effect = lower value) was 0.797 (active). The normalized growth (S. cerevisiae deletion strains, locus YPR119W, strain clb2, stronger effect = lower value) was 0.946 (inactive), the normalized growth (S. cerevisiae deletion strains, locus YPR141C, strain kar3, stronger effect = lower value) was 1.04 (inactive) and the normalized growth (S. cerevisiae deletion strains, locus YPR163C, strain tif3, stronger effect = lower value) was 1.02 (inactive). For the same compound, the normalized growth (S. cerevisiae deletion strains, locus YPR167C, strain met16, stronger effect = lower value) was 0.866 (active), the normalized growth (S. cerevisiae deletion strains, strain wtn01, stronger effect = lower value) was 0.665 (active) and the normalized growth (S. cerevisiae strains, strain wild type, stronger effect = lower value) was 0.755 (active).

Source: PubChem BioAssay AID1159580 (chemical genetic matrix, 2015)
